Assay outcomes (PubChem)
A selection: hits, their analogues and other compounds. The true share with any hit is near 9.9%.
SW480 rerep: induces DNA re-replication in SW480 colon adenocarcinoma cells; SW480 DNA re-replication, Hoechst DNA content imaging, 48 h; Potency, µM (highest dose often 46.1 µM), without a hit: top-dose re-replication activation, actives largely listed as activators; 340,000 compounds, 1.8% hits; also: potency is read from the fitted curve at half-maximal effect; % of control where 0% means no effect; nearly all actives have a fitted effect of over 55% in size
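Compounds, transferred as 23 nL by pin tool, were incubated with cells for 48 hr; DNA content per nucleus was then quantified by Hoechst staining and fluorescence plate imaging.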
MCF10A rereplic: inducers of DNA re-replication in MCF 10A breast cells | MCF 10A DNA re-replication, Hoechst nuclear intensity, 48 h | Potency, µM (top dose mostly 46.1 µM), without a hit: top-dose activity, positive = re-replication, actives largely listed as activators | 350,000 compounds, 2.9% hits; also: potency is read from the fitted curve at half-maximal effect; % of control where 0% means no effect; nearly all actives have a fitted effect of over 50% in size
KB-V1 MDR tox: KB-V1 MDR subline cytotoxicity | Potency, µM (top dose mostly 46.1 µM), usual class: cytotoxic | 400,000 compounds, 3.4% hits | KB-V1 MDR cells viability, CellTiter-Glo, 72 h; also: potency is read from the fitted curve at half-maximal effect; % is scaled to controls: 0 for no effect and ±100 for the full control effect; nearly all actives have a fitted effect of over 60% in size
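KB-V1 MDR subline cells in DMEM (phenol-red free, 10% FBS) exposed to compounds in qHTS concentration series for 72 h at 37 degrees C. Viability read by CellTiter-Glo luminescence; concentration-effect curves fitted after normalization and correction.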
KB-3-1 tox: kills parental KB-3-1 adenocarcinoma cells. 400,000 compounds, 1.4% hits. Potency, µM (doses to about 46.1 µM), actives largely listed as cytotoxic. KB-3-1 viability, CellTiter-Glo ATP luminescence, 72 h; also: potency is read from the fitted curve at half-maximal effect; % is scaled to controls: 0 for no effect and ±100 for the full control effect; nearly all actives have a fitted effect of over 60% in size
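72 h, 37 °C compound treatment of KB-3-1 parental cells; CellTiter-Glo added, 10 min, luminescence read. Data corrected against DMSO-only plates and normalized before curve fitting.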
IL1B secr inh: inhibitors of inflammasome signaling (IL-1 beta secretion) | THP-1 LPS/ATP IL-1B secretion, AlphaLISA, 16 h; hits give low values | activity change, % at 57.5 µM | 360,000 compounds, 4.7% hits | AID 743279; in the data active = activity change below about -50%; inconclusive = mostly about -30% to -49%; also: % is scaled to controls: 0 for no effect and ±100 for the full control effect
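THP-1 cells pretreated 1 hr with compounds (up to 57.5 uM final), then stimulated with LPS (250 ng/mL final) plus ATP (1.25 mM final); secreted IL-1B measured by AlphaLISA after 16 hr, decreased signal indicating inhibition.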
* hit, by the source's call; i = inactive; ? = inconclusive; . = not tested or not shown. Unless noted, calls follow the shape of the dose curve; as a rule, active = well fitted curve in the direction sought with a large enough effect; inconclusive = small, poorly fitted or top-dose-only effect, or another doubt; inactive = no such curve, though single readings can be large; an effect the other way counts as inactive or inconclusive.

SMILES	SW480 rerep	MCF10A rereplic	KB-V1 MDR tox	KB-3-1 tox	IL1B secr inh
O=C(/C=C/c1cccnc1)c1ccc(O)cc1	20.6µM*	?	?	?	-97.9*
CCC(O)CNC(=O)CCc1nnc(C2(c3ccc(Cl)cc3)CCC2)o1 (stereo not drawn)	-12.0%	-1.5%	i	i	15.3
COc1ccc(NS(=O)(=O)c2ccc(/C=C/C(=O)O)cc2)cc1S(=O)(=O)N1CCOCC1	-5.6%	1.3%	i	i	12.5
Cc1c(C(=O)Nc2ccc(Cl)cc2)c2ccccn2c1C(=O)c1ccc([N+](=O)[O-])cc1	18.7%	5.6%	i	i	-13.2
O=C(NCCCN1CCN(c2ccc(F)cc2)CC1)c1cnn(-c2ccc(F)cc2)c1-n1cccc1	.	.	18.4µM*	?	.
CN1CCN(CC(=O)N2c3ccccc3C(C)(c3ccc(Cl)cc3)CC2(C)C)CC1 (stereo not drawn)	?	1.8%	i	?	?
CC(Sc1nc(=O)cc(N)n1CCc1ccccc1)C(=O)Nc1ccccc1C#N (stereo not drawn)	.	.	i	i	.
COC(=O)c1ccc2c(c1)C(NC(C)=O)CCc1cc(OC)c(OC)c(OC)c1-2 (stereo not drawn)	0.092µM*	0.116µM*	0.82µM*	0.146µM*	-72.6*
Cc1cc(NC(=O)c2cc(-c3cccs3)nc3ccccc23)no1	134.1%	?	?	20.6µM*	8.9
CCC1C(=O)NCCN1C(=O)c1ccc(OC)c(OC2CCN(C(C)=O)CC2)c1 (stereo not drawn)	-0.5%	0.8%	i	i	3.5
OCC1CCCN(C(=S)Nc2ccc(Nc3ccccc3)cc2)C1 (stereo not drawn)	?	?	i	i	-23.7
Cc1ccn2c(Nc3ccc(C(C)C)cc3)c(-c3cccs3)nc2c1	.	.	i	i	.
Cc1cc(N/N=C/c2cccc(F)c2)nc(NCc2ccccc2)n1	14.7%	?	?	i	-71.6*
COc1ccc(CCNC(=S)N2CCC(C(=O)c3ccc(F)cc3)CC2)cc1OC	-15.0%	-0.8%	4.11µM*	?	-12.9
Cc1nc2ccc(S(=O)(=O)Nc3cccc(-c4nc5cccnc5s4)c3)cc2s1	2.0%	6.51µM*	i	?	56.3
CC(=O)c1ccc(NC(=O)Nc2ccc(Cl)cc2)cc1	23.9%	29.8%	?	i	-98.9*
O=C1CCCN1CCCNc1nc(NCc2cccs2)nc2ccsc12	.	.	i	i	-84.3*
COc1ccc(CN(C)C(=O)C2CCN(S(=O)(=O)c3cccs3)CC2)cc1F	-7.1%	?	i	i	0.0
CC(C)N1C(=O)C(O)(c2c[nH]c3ccccc23)c2ccccc21 (stereo not drawn)	.	.	i	i	.
CCCCN(C(=O)C1CCN(C(=O)c2ccccc2C)CC1)c1c(N)n(CC(C)C)c(=O)[nH]c1=O	20.0%	7.8%	i	i	-8.5
Cc1ccc(NC2CCCN(C(=O)c3cc4ncccn4n3)C2)cc1C (stereo not drawn)	-8.9%	11.5%	i	i	5.7
COc1ccc(N2CCN(C(=O)C3CCCN3S(=O)(=O)c3cccc4nsnc34)CC2)cc1 (stereo not drawn)	-2.5%	5.1%	i	i	-3.8
CN(C)c1ccc(NC(=O)Nc2nc(C(N)C3CCCCC3)cs2)cc1 (stereo not drawn)	.	.	i	i	-60.3*
CCCCNC(=O)CCC(=O)Nc1ccc2nc(N3CCC(C)CC3)cc(C)c2c1	?	20.6µM*	i	i	-6.1
Cc1ccc(-c2csc(/C=C3/SC(C)C(=O)N3CC(=O)Nc3ccccc3F)n2)cc1 (stereo not drawn)	?	20.6µM*	i	i	0.1
SMILES	SW480 rerep	MCF10A rereplic	KB-V1 MDR tox	KB-3-1 tox	IL1B secr inh
Cc1cc(C)c(-c2csc(NC(=O)/C=C/c3cccs3)n2)c(C)c1	?	?	5.17µM*	?	-14.1
Cc1cc(/C=N/NC(=O)c2ccncc2)c(C)n1-c1ccccc1	-0.8%	1.6%	i	i	0.0
O=C(Nc1cccc(-c2nnc(-c3ccccc3)o2)c1)c1ccco1	-6.6%	13.8%	2.91µM*	i	14.6
CCN(CC)CCOc1ccc(-c2c(C)c3c(ccc4ccccc43)oc2=O)cc1	.	.	i	i	31.0
N#CC1=C(N)OC2=C(CCc3ccccc32)C1c1ccccc1Cl (stereo not drawn)	8.2µM*	2.91µM*	4.61µM*	?	-73.0*
CC1(C(=O)NS(=O)(=O)c2cccc(C#N)c2)CCN1C(=O)Cc1ccccc1 (stereo not drawn)	.	.	i	i	14.3
CS(=O)(=O)N1N=C(c2ccccc2)CC1c1ccc2nccnc2c1 (stereo not drawn)	-1.3%	?	20.6µM*	i	-5.2
CCOc1ccc(C(=O)CC(C(=O)O)N2CCN(Cc3ccccc3)CC2)cc1 (stereo not drawn)	20.7%	16.4µM*	i	i	0.0
CCCCn1c(SCC(=O)Nc2cc(C(F)(F)F)cc(C(F)(F)F)c2)nnc1C(CC)N(C)C (stereo not drawn)	?	?	14.6µM*	i	-9.2
Cc1cc(C)n(CCc2nc(-c3ccc(F)cc3)cs2)n1	?	?	i	i	?
O=C(C[n+]1ccccc1)Nc1ccccc1C(F)(F)F	-54.5%	3.26µM*	i	i	13.3
Cc1ccc(N=C2NC(=O)/C(=C/c3cccn3C)S2)cc1C	?	14.6µM*	?	?	19.7
O=C(NCc1ccc(F)cc1)C1CCCN(C(=O)NCc2ccccc2)C1 (stereo not drawn)	0.7%	-0.9%	?	i	2.3
COc1ccc(CNC(=O)c2cc(=O)c3cc(C)cc(C)c3o2)cc1	-12.8%	5.0%	i	i	-4.5
CN(C(=O)CSc1nc(N)cc(=O)[nH]1)C1CCCCC1	.	.	?	i	6.5
COc1cc(C(=O)N/N=C(\C)c2ccc3c(c2)OCO3)cc(OC)c1OC	2.59µM*	4.11µM*	5.17µM*	4.61µM*	83.2
CNC(=O)/C(C#N)=C/c1c(N(Cc2ccccc2)Cc2ccccc2)nc2ccccn2c1=O	-6.6%	-1.1%	2.59µM*	i	?
COc1ccc(-c2c(C)nn3c(N)c(C#N)cnc23)cc1OC	-5.3%	-1.2%	9.2µM*	i	-2.0
Cc1nn(CC(=O)N2CCCCC2)c(=O)c2cc3occc3n12	.	.	i	i	.
O=C(N/N=C/c1ccccc1[N+](=O)[O-])c1cccs1	-6.2%	0.6%	i	i	0.9
Cc1ccc(-n2nc(C(=O)Nc3ccc(Cl)cn3)c3c4ccccc4n(C)c3c2=O)cc1	.	.	?	i	.
COC(=O)CCC(C)C1CCC2C3C(OC(C)=O)CC4CC(O)CCC4(C)C3CC(O)C12C (stereo not drawn)	.	.	i	i	11.6
COc1ccc(-c2cnc3c(NC=O)cc(-c4ccc(F)cc4)cn23)cc1OC	.	.	?	0.206µM*	-14.0
CCc1ccccc1NC(=O)c1ccc(CN2CCC(Cc3ccccc3)CC2)cc1	?	?	i	?	-79.5*
c1cn2c(NC3CCCC3)c(-c3ccc(N4CCOCC4)cc3)nc2cn1	5.5%	15.9%	i	i	13.9
COC(=O)c1c(NC(=O)CN2CCN(Cc3ccc4c(c3)OCO4)CC2)sc(C)c1C	?	?	?	?	-75.9*
